# Inconclusive results are not listed. The source made the active and inactive calls. The call rests on the fitted dose curve; in most records, active means well fitted inhibition curve with a large enough effect; inconclusive means small, poorly fitted or top-dose-only effect; inactive means flat fitted curve, though single readings scatter.
# Target: Dual specificity protein kinase CLK4 (Homo sapiens) (UniProt Q9HAZ1)
# Assay: qHTS Assay for Inhibitors of CDC-like Kinase 4 (ADP-Glo Assay) (AID 1771); further: nearly all actives have a fitted effect of over 70% in size
# Details: recombinant CLK4, ADP-Glo luminescence; series mostly up to 80 µM
# Experimental: NIH Molecular Libraries Probe Production Centers Network [MLPCN] NIH Chemical Genomics Center [NCGC] MLPCN Grant: 1R03MH084827-01 Assay Submitter (PI): Tom Misteli NCGC Assay Overview: Clk4 (Invitrogen, cat# PV3839) was assayed using ATP and the RS repeat peptide (AnaSpec cat # 61722) as substrates. In the assay, the ADP levels were detected using Promega ADP-Glo technology wherein the remaining ATP from the kinase reaction is first depleted with an ATPase reagent followed by a reagent that contains and enzyme which converts the ADP produced to ATP as well as Ultra-Glo luciferase and D-luciferin which generates a bioluminescence signal from the ATP. The positive control for the assay was TG003 (Sigma-Aldrich, cat# 300801-52-9) which has been described as an inhibitor of Clk 4[1].
# NCGC Assay Protocol Summary: Two uL/well of substrate-buffer solution (100 uM RS peptide, 1 uM ATP, 1x ADP-Glo Buffer A, 2 mM MgCl2, 0.5 mM EGTA, 2.5 mM DTT, 0.01% Triton X-100, final concentrations) was dispensed into 1536-well plates (Greiner, solid white, medium binding assay plates) with the Aurora Discovery BioRAPTR Flying Reagent Dispenser (FRD; Beckton-Dickenson). Twenty-three nanoliter of compound and control solutions were transferred to the assay plate using a Kalypsys pin-tool followed by 0.5 uL/well Clk4-buffer solution (25 nM Clk4, 1x ADP-Glo Buffer A, 2 mM MgCl2, 0.5 mM EGTA, 2.5 mM DTT, 0.01% Triton X-100 final concentration) dispensing for a total kinase reaction volume of 2.5 uL/ well. After 1 hr of room-temperature incubation, 2.5 uL ADP-Glo reagent was added and incubated at room temperature for 45 min to stop the kinetic reaction and degrade residual ATP. The ADP product was then converted to ATP by adding 5 uL per well of ADP-Glo Reagent II to yield a total assay volume of 10 uL/ well. Luminescence was detected after 30 min room temperature incubation with the Perkin Elmer Viewlux.
# Potency means the concentration at half of the fitted maximal effect.
# Chain of Dual specificity protein kinase CLK4 (Homo sapiens) (Q9HAZ1 whole entry, looked up): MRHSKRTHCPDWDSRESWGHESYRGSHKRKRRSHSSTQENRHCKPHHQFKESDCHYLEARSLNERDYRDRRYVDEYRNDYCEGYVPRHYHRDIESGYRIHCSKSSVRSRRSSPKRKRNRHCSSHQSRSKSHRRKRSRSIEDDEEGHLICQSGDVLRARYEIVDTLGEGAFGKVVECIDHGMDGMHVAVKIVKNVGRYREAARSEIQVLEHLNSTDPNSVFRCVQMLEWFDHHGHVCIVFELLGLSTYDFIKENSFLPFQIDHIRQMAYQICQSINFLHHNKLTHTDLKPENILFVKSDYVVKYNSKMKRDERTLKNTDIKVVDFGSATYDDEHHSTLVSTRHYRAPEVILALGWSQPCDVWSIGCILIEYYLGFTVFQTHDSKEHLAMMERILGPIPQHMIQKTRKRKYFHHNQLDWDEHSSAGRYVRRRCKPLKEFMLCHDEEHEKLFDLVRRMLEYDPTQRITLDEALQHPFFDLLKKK
row,SMILES,Potency
1,COc1ccc2[nH]cc(CCNc3ncncc3-c3ccccc3Cl)c2c1,10 µM (active)
2,N#Cc1cccc(-c2nc(NCCN3CCOCC3)c3ccccc3n2)c1,6.31 µM (active)
3,Cc1cnc(CNc2ncnc3ccc(-c4ccc(N(C)C)cc4)cc23)cn1,11.2 µM (active)
4,COc1ccc(-n2c(=O)c(CCc3ccccc3)nc3cnc(OC)nc32)cc1,inactive
5,COCCn1c(=O)c(CCc2ccccc2)nc2cnc(OCc3ccccc3)nc21,inactive
6,COc1cccc(-c2nc(N(C)C)c3ccccc3n2)c1,7.08 µM (active)
7,COc1ncc2nc(-c3ccccc3)c(=O)n(CCc3ccccc3)c2n1,inactive
8,O=c1c(-c2ccccc2)nc2cnc(Oc3ccccc3)nc2n1C[C@H]1CCCO1,inactive
9,COc1ccc2[nH]cc(CCNc3nc(-c4ccccc4OC)nc4ccccc34)c2c1,35.5 µM (active)
10,COc1ccc2[nH]cc(CCNc3ncnc4ccc(-c5ccccc5OC)cc34)c2c1,25.1 µM (active)
11,COc1ccc2[nH]cc(CCNc3ncncc3-c3ccc4c(c3)OCO4)c2c1,7.08 µM (active)
12,Cc1noc(C)c1-c1nc(N2CCN(C)CC2)c2ccccc2n1,28.2 µM (active)
13,COc1cccc(-c2nc(NCc3cccnc3)c3ccccc3n2)c1,17.8 µM (active)
14,COc1ccccc1CNc1ccnc(-c2cccc(NS(C)(=O)=O)c2)n1,25.1 µM (active)
15,O=c1c(CCc2ccccc2)nc2cncnc2n1Cc1ccccc1,inactive
16,c1cncc(CNc2nc(-c3cccnc3)nc3ccccc23)c1,12.6 µM (active)
17,N#Cc1ccccc1-c1ccc2ncnc(NCc3cccnc3)c2c1,5.01 µM (active)
18,COc1ccccc1CNc1ccnc(-c2cccnc2)n1,28.2 µM (active)
19,CN(Cc1ccco1)c1nc(-c2cccnc2)nc2ccccc12,14.1 µM (active)
20,COCCn1c(=O)c(-c2cccc(C#N)c2)nc2cnc(OCc3ccccc3)nc21,inactive

row,SMILES,Potency
1,COc1ccc2[nH]cc(CCNc3cc(-c4cccc(C#N)c4)ncn3)c2c1,31.6 µM (active)
2,COc1ccccc1CNc1cc(-c2ccccc2CN(C)C)ncn1,inactive
3,COCCn1c(=O)c(CCc2ccccc2)nc2cnc(N(C)C)nc21,inactive
4,COCCn1c(=O)c(-c2cccs2)nc2cnc(N3CCNCC3)nc21,inactive
5,COc1ccc(-c2nc3cnc(Oc4cccc(Cl)c4)nc3n(C[C@H]3CCCO3)c2=O)cc1,inactive
6,CN(C)C(=O)c1ccc(-c2nc(Nc3ccccc3)c3ccccc3n2)cc1,28.2 µM (active)
7,COc1ccc(Oc2ncc3nc(-c4ccccc4)c(=O)n(C[C@H]4CCCO4)c3n2)cc1,inactive
8,O=c1c(CCc2ccccc2)nc2cnc(Oc3ccccc3)nc2n1C1CC1,inactive
9,CCNc1ncc2ncc(=O)n(Cc3cccc(OC)c3)c2n1,3.16 µM (active)
10,COc1ccccc1CNc1ncncc1-c1ccc2c(c1)OCO2,2 µM (active)
11,COc1ccc(CNc2cc(-c3cccc(NS(C)(=O)=O)c3)ncn2)c(OC)c1,inactive
12,CCNc1ncc2nc(CCc3ccccc3)c(=O)n(CCC#N)c2n1,inactive
13,COCCn1c(=O)c(CCc2ccccc2)nc2cncnc21,inactive
14,COc1ccc2[nH]cc(CCNc3cc(-c4ccccc4OC)ncn3)c2c1,25.1 µM (active)
15,CN(Cc1ccco1)c1cc(-c2ccc3c(c2)OCO3)ncn1,3.16 µM (active)
16,COc1cccc(Cn2c(=O)c(CCc3ccccc3)nc3cnc(N(C)C)nc32)c1,inactive
17,COc1ccc(-n2c(=O)c(-c3cccs3)nc3cnc(N4CCN(C)CC4)nc32)cc1,inactive
18,COCCn1c(=O)c(CCc2ccccc2)nc2cnc(Oc3ccccc3)nc21,inactive
19,Cn1cc(-c2nc3cnc(N4CCNCC4)nc3n(CCc3ccccc3)c2=O)c2ccccc21,inactive
20,Cc1cnc(CNc2ncnc3ccc(-c4ccccc4C)cc23)cn1,25.1 µM (active)

# From PubChem BioAssay (NCATS)
